Experimental data published in PubChem BioAssay (NCI).
This is part of a sample that, as a whole, favours compounds with a hit. Of some 83,000 tested, about 20% had one in any assay.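 Interpretation: 100, growth as untreated; towards 0, rising growth inhibition; 0, no net growth; 0 to -100, cell death. Compounds scoring below 10 were considered active.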 Unmarked numbers belong to inactive results. Active and inactive are the calls of the source.

Experiments:
Assay in all cases: NCI-60 one-dose screen, 48 h (100 = growth as untreated, 0 = no growth, -100 = all killed)
Settings in all cases: 10 µM
[1] = tested on: SK-MEL-2 melanoma
[2] = tested on: EKVX NSCLC
[3] = tested on: SN12C renal
[4] = tested on: UO-31 renal
[5] = tested on: TK-10 renal
[6] = tested on: ACHN renal
[7] = tested on: CAKI-1 renal
[8] = tested on: A498 renal
[9] = tested on: CCRF-CEM leukemia
[10] = tested on: MOLT-4 leukemia

COc1ccc(-c2cc(-c3cc(C(=O)c4ccccc4)n4ccc(C)cc34)nc(N)c2C#N)cc1
growth [1]: 84.8% | growth [2]: 81.2% | growth [3]: 70% | growth [4]: 65% | growth [5]: 92.4% | growth [6]: 56.4% | growth [7]: 69.9% | growth [8]: 127% | growth [9]: 98.3% | growth [10]: 93.8%

COc1ccc(NC(=O)CSc2nnc(-c3ccc4nc(-c5ccc(Cl)cc5)[nH]c4c3)o2)cc1
growth [1]: 107% | growth [2]: 98.8% | growth [3]: 29.1% | growth [4]: 63.9% | growth [5]: 121% | growth [6]: 63.8% | growth [7]: 83.6% | growth [8]: 132% | growth [9]: 67.5% | growth [10]: 30.4%

COc1cccc2nc(Nc3cccc(NC(=O)c4ccc(CN5CCCN(C)CC5)c(C(F)(F)F)c4)c3)ccc12
growth [1]: -87.4% (active) | growth [2]: -98.9% (active) | growth [3]: -79.9% (active) | growth [4]: -97.2% (active) | growth [5]: -89.4% (active) | growth [6]: -100% (active) | growth [7]: -100% (active) | growth [8]: -91% (active) | growth [9]: -54.3% (active) | growth [10]: -42.8% (active)

Cc1noc2c(Cc3ccc([N+](=O)[O-])cc3)nn(CC(=O)N/N=C/c3ccc(Cl)cc3)c(=O)c12
growth [1]: 90.5% | growth [2]: 79.8% | growth [3]: 54% | growth [4]: 40.8% | growth [5]: 71.9% | growth [6]: 19.4% | growth [7]: 52.3% | growth [8]: 80.1% | growth [9]: 95.6% | growth [10]: 97.8%

COc1cccc(COc2ccc(/C=C3\Oc4cc(O)ccc4C3=O)cc2)c1
growth [1]: 87% | growth [2]: 70.9% | growth [3]: 66.1% | growth [4]: -64.7% (active) | growth [5]: 2.68% (active) | growth [6]: -32.1% (active) | growth [7]: -23% (active) | growth [8]: 131% | growth [9]: 74.9% | growth [10]: 52.1%

Nc1cccnc1/C=N/NC(=S)NCCNC(=O)c1ccc(-n2nc(-c3ccccc3O)nc2-c2ccccc2O)cc1
growth [1]: -4.94% (active) | growth [2]: 2.53% (active) | growth [3]: 5.7% (active) | growth [4]: -3.95% (active) | growth [5]: 12.3% | growth [6]: 2.89% (active) | growth [7]: 4.97% (active) | growth [8]: 73.7% | growth [9]: -6.46% (active) | growth [10]: 11.8%

Nc1nc(Nc2ccccc2)nn1Cc1c(Cl)cccc1Cl
growth [1]: 49.2% | growth [2]: 20.2% | growth [3]: 44.5% | growth [4]: 11.8% | growth [5]: 53.8% | growth [6]: 13.9% | growth [7]: 27.9% | growth [8]: -3.12% (active) | growth [9]: 26.5% | growth [10]: 18.6%

Cc1ccc(/C=C/C(=O)c2ccc(S(=O)(=O)NCCNc3nc(Nc4ccc(F)cc4)nc(N(C)C)n3)cc2)cc1
growth [1]: 84.5% | growth [2]: 30.7% | growth [3]: -83.9% (active) | growth [4]: 36.8% | growth [5]: 100% | growth [6]: 11.9% | growth [7]: 29.3% | growth [8]: 37.3% | growth [9]: 17.6% | growth [10]: 10.1%

O=C(Nc1cccc(C(F)(F)F)c1)c1cncc(C#Cc2cnc3cccnn23)c1
growth [1]: 61.1% | growth [2]: 54.7% | growth [3]: 35.5% | growth [4]: 30.4% | growth [5]: 97.8% | growth [6]: 55.2% | growth [7]: 71.8% | growth [8]: 171% | growth [9]: 16.5% | growth [10]: 24.3%

CC(C)c1ccc(C(=O)Nc2sc3c(c2C(N)=O)CCC(=O)C3=O)cc1
growth [1]: 98.8% | growth [2]: 87.9% | growth [3]: 94.7% | growth [4]: 59.7% | growth [5]: 125% | growth [6]: 93.6% | growth [7]: 91.9% | growth [8]: 130% | growth [9]: 86.4% | growth [10]: 72.4%

Cc1noc2c(Cc3ccccc3)nn(CC(=O)N/N=C/c3ccc(Cl)cc3)c(=O)c12
growth [1]: 94.3% | growth [2]: 72.9% | growth [3]: 7.85% (active) | growth [4]: -40.5% (active) | growth [5]: 4.87% (active) | growth [6]: -16.5% (active) | growth [7]: 38.5% | growth [8]: -58.1% (active) | growth [9]: 97.3% | growth [10]: 102%

O=[N+]([O-])c1ccc(-c2nc(-c3ccccc3)c(-c3ccccc3)n2-c2ccc(S(=O)(=O)Nc3ncccn3)cc2)cc1
growth [1]: 69.4% | growth [2]: 22.8% | growth [3]: 38.9% | growth [4]: 22.1% | growth [5]: 66% | growth [6]: 50.1% | growth [7]: 29% | growth [8]: 79.3% | growth [9]: 20.8% | growth [10]: 26.2%

N#Cc1c(-c2ccc(Cl)cc2)cc(-c2ccccc2)nc1OCc1ccccc1
growth [1]: 76% | growth [2]: 52.6% | growth [3]: 87.8% | growth [4]: 65.6% | growth [5]: 97.8% | growth [6]: 75% | growth [7]: 73.8% | growth [8]: 118% | growth [9]: 79.9% | growth [10]: 47.8%

O=C(CSc1nnc(-c2c[nH]c3ccccc23)n1-c1ccccc1)Nc1ccc(C(=O)/C=C/c2ccccc2Cl)cc1
growth [1]: 93.5% | growth [2]: 67.2% | growth [3]: 84.5% | growth [4]: 51.6% | growth [5]: 103% | growth [6]: 74.5% | growth [7]: 74% | growth [8]: 101% | growth [9]: 88.2% | growth [10]: 55.6%

COc1csc(/C=N/NC(=O)c2[nH]c3ccc(Br)cc3c2-c2ccccc2)c1
growth [1]: 10.3% | growth [2]: 49.2% | growth [3]: 5.51% (active) | growth [4]: 36.7% | growth [5]: 32.8% | growth [6]: 19.1% | growth [7]: 9.49% (active) | growth [8]: 57.8% | growth [9]: -2.42% (active) | growth [10]: 1.69% (active)
